For 37 molecules, Potency, activity change, positive = activation and outcome results are on record in PubChem BioAssay (Tox21).

“And” between values parts separate entries of the source, which are not always exact repeats. Equal entries are not always repeated. Results filed as inconclusive are left out. Where a call stands in place of a potency, no number is given. The source made the active and inactive calls. Unless noted, calls follow the shape of the dose curve; as a rule, active = well fitted curve in the direction sought with a large enough effect in the repeat runs; inconclusive = weak or mixed curves; inactive = no such curve, though single readings can be large; an effect the other way counts as inactive or inconclusive.

The first assay is described as follows: qHTS assay to identify small molecule agonists of H2AX - cell viability counter screen (AID 1224847; calls by dose curve; also: top concentration of the series differs between compounds; nearly all actives have a fitted effect of over 30% in size). The note with it: CHO-K1 viability, CellTiter-Glo luminescence, 3 h; series mostly up to 154 µM. The procedure, abridged:
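Wild-type CHO-K1 cells (10% FBS medium) were plated overnight at 37C, exposed to compounds at 15 concentrations for 3 hr at 37C (0.76% DMSO final), and viability was read as CellTiter-Glo luminescence after 30 min at room temperature.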
Background: qHTS replaces the single test concentration by a dilution series.
Consider `O=Cc1cccc(Oc2ccccc2)c1`, for which the Potency entry is “inactive”.
`CC(NC(C)(C)C)C(=O)c1cccc(Cl)c1` (stereo unspecified): the Potency result is “inactive”.
The same measure, in the same setting: with `CCNc1nc(NC(C)C)nc(SC)n1` the entry was “inactive”.

Another assay can be described thus: qHTS assay to identify small molecule antagonists of the estrogen related receptor (ERR) signaling pathway from Tox21 library (AID 1224848). Also: nearly all actives have a fitted effect of over 50% in size. Also: potency is read from the fitted curve at half-maximal effect. The settings on record: ERR reporter cell line, luciferase antagonist mode, 18 h; series mostly up to 92.4 µM. An outline of the steps:
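Cells: ERR line, 2,000/well; 6 h preincubation 37 C/5% CO2. Cpd in DMSO via pin tool; 18 h, 37 C. ONE-Glo, 30 min RT, luminescence.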
As for `C=CC(N)=O`, the Potency result is “inactive”.
As for `O=c1ccc(=O)[nH][nH]1`, the Potency entry is “inactive”.
Regarding `O=[N+]([O-])c1ccccc1`, the Potency entry was “inactive”.
On the same count and under the same terms, with `CC(=O)C=C(C)C` the entry was “inactive”; with `BrCCBr`, “inactive”.
Same read-out and setting: with `CCC(C)(CC)c1cc(NC(=O)c2c(OC)cccc2OC)on1` the figure was 54.6 µM (active) and 46.7 µM (active).
Regarding `Cc1ccc(N)cc1N`, the Potency entry is “inactive”.
Take `O=[N+]([O-])c1ccc(Oc2ccc(Cl)cc2Cl)cc1`: the Potency entry is “inactive”.

The next assay can be described thus: qHTS assay to identify small molecule agonists of the estrogen related receptor (ERR) signaling pathway from Tox21 library (AID 1224849; calls by dose curve; also: nearly all actives have a fitted effect of over 15% in size). The settings on record: ERR reporter cell line, ONE-Glo luciferase, 18 h; at 92.4 µM (top of the series). An outline of the steps: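 We plated ERR reporter cells, waited 6 h, added compounds in DMSO by pin tool and incubated them 18 h at 37 C. ONE-Glo was then added and luminescence read after 30 min.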
Consider `C=CC(N)=O`, for which the activity change, positive = activation was 7.14% (inactive).
Regarding `O=c1ccc(=O)[nH][nH]1`, the activity change, positive = activation was 3.51% (inactive) and 9.01% (inactive).
For the molecule `O=[N+]([O-])c1ccccc1`, the activity change, positive = activation is 8.72% (inactive) and 8.25% (inactive).
On to `CC(=O)C=C(C)C`, for which the activity change, positive = activation is 0.13% (inactive) and 3.17% (inactive).
Turning to `BrCCBr`, the activity change, positive = activation is 3.43% (inactive) and 4.88% (inactive).
The same measure, in the same setting: with `CCC(C)(CC)c1cc(NC(=O)c2c(OC)cccc2OC)on1` the figure was -45.6% (inactive) and -38.5% (inactive); with `Cc1ccc(N)cc1N`, 49% (active).
For `O=[N+]([O-])c1ccc(Oc2ccc(Cl)cc2Cl)cc1`, the activity change, positive = activation is -5.45% (inactive) and -4.04% (inactive).

Another assay in a line: qHTS RealTime-Glo MT Cell Viability Assay in HepG2 cells - 24 hour (AID 1224867). Also: nearly all actives have a fitted effect of over 50% in size. The note with it: RealTime-Glo luminescence; series mostly up to 76.8 µM. The procedure, abridged: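 Viability was tracked continuously by NanoLuc luminescence from prosubstrate reduced by living HepG2 cells, at successive time points over 40 h of compound exposure. Cells with reagent were preincubated 5 h at 37 °C before compound addition.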
In the case of `C=CC(N)=O`, the call was inactive.
On to `O=c1ccc(=O)[nH][nH]1`, for which the molecule was called inactive.
For the molecule `CN(C)[C@@H]1C(=O)C(C(N)=O)=C(O)[C@@]2(O)C(=O)C3=C(O)c4c(O)cccc4[C@@](C)(O)[C@H]3C[C@@H]12`, the result was inactive.
Still for that read-out and setting: then `O=[N+]([O-])c1ccccc1`, with “inactive”; and `CC1C=[C-]C=C1.[C-]#[O+].[C-]#[O+].[C-]#[O+].[Mn]`, with “inactive”; and `CCCN(CCC)N=O`, with “inactive”.
On the same count and under the same terms, with `C1CN2CCN1CC2` the entry was “inactive”.
Take `[N-]=[N+]=[N-]`: the molecule was classed as inactive.
Same read-out and setting: then `CC(Br)C(=O)O` (stereo unspecified), with “inactive”; and `CC(C)(Cl)Cl`, with “inactive”; and `CCNc1nc(NC(C)(C)C)nc(SC)n1`, with “inactive”.
Consider `O=NN1CCCCCCC1`, for which the molecule was classed as inactive.
With `CC(=O)C=C(C)C`, the molecule was classed as inactive.
As for `OCCN(CCO)CCO`, the molecule was called inactive.
As for `Nc1c(Cl)c(Cl)nc(C(=O)O)c1Cl`, the result was inactive.
`ClCc1cccnc1`: the call was inactive.
Same read-out and setting: then `Cc1[nH]c(=O)n(C(C)(C)C)c(=O)c1Cl`, with “inactive”.
Still for that read-out and setting: with `BrCCBr` the entry was “inactive”; with `CCC(C)(CC)c1cc(NC(=O)c2c(OC)cccc2OC)on1`, “inactive”; with `CN(C)N=O`, “inactive”.
On the same count and under the same terms, then `Cc1ccc(N)cc1N`, with “inactive”.
As for `CCC[N+](=O)[O-]`, the outcome was inactive.
Consider `CCC12COCN1COC2`, for which the result was inactive.
In the case of `CC(C)(C)OOC(=O)c1ccccc1`, the result was inactive.
Same read-out and setting: with `CCOP(OCC)OCC` the entry was “inactive”; with `Nc1ccc(Br)cc1`, “inactive”.
The same measure, in the same setting: with `CCOP(=S)(OCC)SCCSCC` the entry was “inactive”; with `O=NN1CCCC1`, “inactive”.
For `C#CC(C)(C)NC(=O)c1cc(Cl)cc(Cl)c1`, the result was inactive.
As to `O=[N+]([O-])c1ccc(Oc2ccc(Cl)cc2Cl)cc1`, the molecule was classed as inactive.
For the molecule `CCN(CC)CCO`, the result was inactive.
As for `C=CCO`, the call was inactive.
The same measure, in the same setting: then `CCCC1COC(Cn2cncn2)(c2ccc(Cl)cc2Cl)O1` (stereo unspecified), with “inactive”.
Still for that read-out and setting: then `C1CC2OC2CC1C1CO1` (stereo unspecified), with “inactive”.
The same measure, in the same setting: then `O=Cc1cccc(Oc2ccccc2)c1`, with “inactive”.
Regarding `CC(NC(C)(C)C)C(=O)c1cccc(Cl)c1` (stereo unspecified), the molecule was classed as inactive.
The same measure, in the same setting: then `CCNc1nc(NC(C)C)nc(SC)n1`, with “inactive”.
